Screening results: PubChem, several laboratories
SKKanGAS inh: blocks kanamycin growth of S. pyogenes SKKanGAS strain | BacTiter-Glo, 6 h | inhibition, % at 7.5 µM | 300,000 compounds, 1.3% hits;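 active = mean replicate score, as percent of positive control median, at least 50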;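 also: strain carries kanamycin resistance gene driven by streptokinase promoter and grows in 40 µg/ml kanamycin; loss of luminescence reflects streptokinase promoter inhibition or plain growth inhibition; 0% = median of DMSO wells and 100% = positive control at its reference dose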
TIM10 inh: TIM10 yeast growth inhibition; S. cerevisiae TIM10 strain growth, BacTiter-Glo luminescence, 24 h; inhibition, % at 10 µM; 330,000 compounds, 1.4% hits; AID 463195;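 active = inhibition of 40% or more at the single tested concentration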;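 also: wild-type TIM10 isogenic control strain grown at permissive 25 °C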
NLRP3 yeast inh: inhibitors of NALP3 inflammasome in yeast. Yeast reconstituted NLRP3/ASC/caspase-1, beta-gal luminescence, 24 h. inhibition, % at 10 µM. 330,000 compounds, 0.39% hits. AID 2825;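 active = inhibition of 50% or more; inactive = inhibition below 50%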;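 also: plate controls were induced DMSO wells for no effect and uninduced yeast grown without galactose for full effect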
tim23-1 inh: growth inhibitors of tim23-1 mutant yeast; 330,000 compounds, 1.3% hits; inhibition, % at 20 µM; AID 463212; S. cerevisiae tim23-1 growth, BacTiter-Glo luminescence, 24 h;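 active = growth inhibition of the mutant yeast at or above 50%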;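 also: temperature-sensitive mutant grown at 25 °C; plate controls were DMSO-treated mutant yeast for no effect and medium wells lacking yeast for full effect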
tim10-1 inh: growth inhibitors of tim10-1 mutant yeast. S. cerevisiae tim10-1 ts strain growth, BacTiter-Glo, 24 h. inhibition, % at 20 µM. 330,000 compounds, 2.2% hits. AID 463190;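 active = inhibition of at least 40%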;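 also: mutant grown at 25 °C; 0% = DMSO wells with yeast and 100% = wells holding no yeast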
PfHsp90 yeast 2: inhibits growth of yeast expressing Plasmodium falciparum Hsp90; S. cerevisiae expressing PfHsp90, BacTiter-Glo ATP, 48 h; yeast lacking PDR1 and PDR3 efflux regulators; AID 504621; 310,000 compounds, 0.32% hits; inhibition, % at 9.4 µM;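 active = every replicate shows inhibition above about 80%, whatever the replicate mean, limit read from the data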;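 also: 0% = DMSO neutral controls and 100% = 20 µM radicicol positive controls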
TIM10 conf: TIM10 yeast growth inhibition, confirmed; AID 463215; S. cerevisiae tim10 strain growth, BacTiter-Glo luminescence, 24 h; 4,600 compounds, 63% hits; inhibition, % at 10 µM; shares compounds with TIM10 inh;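 active = inhibition of yeast growth at or above a set limit in either of two replicates at 10 µM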;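 also: this counterscreen used the strain with wild-type TIM10; 0% = yeast with DMSO and 100% = medium wells lacking yeast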
Starred values were filed as active, the others as inactive. Most compounds without a hit are left out; they make up all but 4.5% or so of the library.

Screening CCCCn1c(N)c(N(CCOC)C(=O)C2CCCN(C(=O)c3ccc(Cl)cc3)C2)c(=O)[nH]c1=O (configuration not stated) returned SKKanGAS inh -4, TIM10 inh 0, NLRP3 yeast inh 3, tim23-1 inh -8, tim10-1 inh -20 and PfHsp90 yeast 2 4.
`CCN(CC)c1ccc(NC(=S)Nc2ccc(F)cc2)cc1` gave SKKanGAS inh 5, TIM10 inh 22, NLRP3 yeast inh 37, tim23-1 inh 14, tim10-1 inh 11 and PfHsp90 yeast 2 2.
O=C(N(Cc1ccccc1)c1ccccn1)C12CC3CC(CC(C3)C1)C2 was read as SKKanGAS inh 7, TIM10 inh 35, NLRP3 yeast inh -8, tim23-1 inh 38 and tim10-1 inh 35.
`COc1ccc(/C=C2/CCCC(CN(C)C)C2=O)cc1` (configuration not stated) gave PfHsp90 yeast 2 -16.
For CC1CCCCC1NC(=O)CSc1nnc(CC(=O)Nc2ccccc2F)n1C (configuration not stated) the results were SKKanGAS inh 5, TIM10 inh 0, NLRP3 yeast inh 16, tim23-1 inh -9, tim10-1 inh -8 and PfHsp90 yeast 2 -5.
CC(C)[C@H](NC(=O)OCc1ccccc1)C(=O)OCC(=O)N1CCCCC1 was read as PfHsp90 yeast 2 3.
For O=C(CCc1ccccc1)NCCS(=O)(=O)N1CCN(c2ccccc2)CC1 the results were SKKanGAS inh -7, TIM10 inh 5, NLRP3 yeast inh 9, tim23-1 inh 12, tim10-1 inh 15 and PfHsp90 yeast 2 1.
`NC(=O)NC(Cc1ccccc1)C(=O)NNC(=O)COc1ccccc1Cl` (configuration not stated) gave TIM10 inh -4, NLRP3 yeast inh -1, tim23-1 inh 11, tim10-1 inh -3 and PfHsp90 yeast 2 -36.
Cc1c(C(=O)Nc2nc3ccccc3[nH]2)oc2c(Cl)cccc12 was read as SKKanGAS inh 67*, TIM10 inh 44*, NLRP3 yeast inh 29, tim23-1 inh 45, tim10-1 inh 4, PfHsp90 yeast 2 -12 and TIM10 conf 24.
COc1ccc2c(c1)C(=NO)c1cc(OC)ccc1-2 was read as SKKanGAS inh -17, TIM10 inh 45*, NLRP3 yeast inh 44, tim23-1 inh 10, tim10-1 inh 38, PfHsp90 yeast 2 -6 and TIM10 conf 38*.
Cc1[nH]n(S(=O)(=O)Cc2ccccc2)c(=O)c1N=Nc1ccccc1Cl was read as SKKanGAS inh -11, TIM10 inh 41*, NLRP3 yeast inh 22, tim23-1 inh 45, tim10-1 inh 37, PfHsp90 yeast 2 6 and TIM10 conf 22.
`Cc1cc(CC(C)C)n(-c2nc3ccccc3c(=O)n2OCc2ccccc2)n1` gave SKKanGAS inh 19, TIM10 inh 40*, NLRP3 yeast inh 0, tim23-1 inh 38, tim10-1 inh 34 and TIM10 conf 37*.
CSCCC(NC(=O)COc1ccccc1)C(=O)N1CCN(C(C)=O)CC1 (configuration not stated) was read as SKKanGAS inh -2, TIM10 inh 5, NLRP3 yeast inh -4, tim23-1 inh 10, tim10-1 inh 1 and PfHsp90 yeast 2 7.
Screening S=C(NCc1cccs1)Nc1cc(Cl)cc(Cl)c1 returned SKKanGAS inh 66*, TIM10 inh 47*, NLRP3 yeast inh 37, tim23-1 inh 42, tim10-1 inh 39, PfHsp90 yeast 2 -24 and TIM10 conf 56*.
`O=C(CCCSc1ccccc1)Nc1ccc(Cl)c(S(=O)(=O)N2CCOCC2)c1` gave TIM10 inh -11, NLRP3 yeast inh 5, tim23-1 inh -10, tim10-1 inh 4 and PfHsp90 yeast 2 15.
`Cc1ccc(/C=N/NC(=S)NCCc2ccccc2)s1` gave SKKanGAS inh 5, TIM10 inh 10, NLRP3 yeast inh 12, tim23-1 inh -3, tim10-1 inh -60 and PfHsp90 yeast 2 -1.
For O=C1Nc2ccc(Br)cc2C12NNc1ccccc1O2 (configuration not stated) the results were SKKanGAS inh 20, TIM10 inh 45*, NLRP3 yeast inh 23, tim23-1 inh -20, tim10-1 inh 22, PfHsp90 yeast 2 106* and TIM10 conf 69*.
Screening COc1cc(/C=C(/C#N)C(=O)Nc2cc(C(F)(F)F)ccc2Cl)ccc1OCC(=O)Nc1cccc(C(F)(F)F)c1 returned PfHsp90 yeast 2 -8.
Screening O=[N+]([O-])c1cc(Cl)cc(/C=N\Nc2ccccn2)c1O returned SKKanGAS inh 102*, TIM10 inh 41*, NLRP3 yeast inh 28, tim23-1 inh 44, tim10-1 inh 16 and TIM10 conf 28.
For Cc1ccsc1/C=N/Nc1nc2ccccc2s1 the results were SKKanGAS inh -11, TIM10 inh 40*, NLRP3 yeast inh 12, tim23-1 inh 39, tim10-1 inh 13, PfHsp90 yeast 2 -49 and TIM10 conf 44*.
For Cc1c(C(=S)Nc2ccccc2)cnn1-c1ccc([N+](=O)[O-])cc1 the results were SKKanGAS inh 1, TIM10 inh 43*, NLRP3 yeast inh 40, tim23-1 inh 44, tim10-1 inh 38, PfHsp90 yeast 2 16 and TIM10 conf -1.
Cn1c2ccccc2c(=O)c2cc(C#Cc3ccsc3)ccc21 was read as SKKanGAS inh 9, TIM10 inh -8, NLRP3 yeast inh -34, tim23-1 inh -14, tim10-1 inh 0 and PfHsp90 yeast 2 -36.
CCC(=Nc1ccccc1OC)C1=C(O)CC(c2ccccc2)CC1=O (configuration not stated) was read as SKKanGAS inh -5, TIM10 inh 11, NLRP3 yeast inh 38, tim23-1 inh 23, tim10-1 inh 2 and PfHsp90 yeast 2 18.
Screening Cc1ccc2nc(-c3cccs3)oc(=O)c2c1 returned SKKanGAS inh 4, TIM10 inh 19, NLRP3 yeast inh -8, tim23-1 inh 37 and tim10-1 inh 33.
For CC(C)[C@@H](C(=O)NCC1CCCO1)N1C(=O)N2CCc3c([nH]c4ccccc34)[C@@]2(C)C1=O (some centres not stated) the results were SKKanGAS inh -2, TIM10 inh 4, NLRP3 yeast inh -3, tim23-1 inh 12, tim10-1 inh 19 and PfHsp90 yeast 2 -21.
